Only some compounds are listed: those with a hit (about 3.1% of all), similar ones and a draw of the others.
S1P3 antag – S1P3 (human) receptor antagonism | hit rate 0.27% among 170,000 | CHO S1P3 NFAT-BLA reporter, FRET fluorescence, antagonist mode | inhibition, % at 4.98 µM | Q99500;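 active = inhibition above the plate cutoff, the mean inhibition of test wells on that plate plus 3 SD, cut at about 28% in these data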;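 also: cells challenged with S1P at its EC80 of 0.8 µM; blue over green emission ratio from cleaved BLA substrate after 4 h stimulation; 0% = S1P-stimulated wells and 100% = unstimulated DMSO-only wells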
Target sequence (Q99500 whole entry, looked up): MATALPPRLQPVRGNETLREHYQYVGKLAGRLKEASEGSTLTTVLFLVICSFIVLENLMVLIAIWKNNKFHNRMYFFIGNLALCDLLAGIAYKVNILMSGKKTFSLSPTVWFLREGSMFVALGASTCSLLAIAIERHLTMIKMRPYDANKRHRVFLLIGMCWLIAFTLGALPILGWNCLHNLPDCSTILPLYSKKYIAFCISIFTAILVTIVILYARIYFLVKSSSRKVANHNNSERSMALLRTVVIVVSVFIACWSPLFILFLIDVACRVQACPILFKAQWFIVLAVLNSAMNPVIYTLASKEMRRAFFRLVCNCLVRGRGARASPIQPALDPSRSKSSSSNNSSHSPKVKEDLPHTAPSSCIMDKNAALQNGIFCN
EP2 modulator – modulates human prostaglandin E2 receptor EP2 signaling. AID 940. P43116. induction, % at 25 µM. hit rate 0.83% among 260,000. EP2-expressing cells, cAMP HTRF FRET, PGE2 co-stimulation;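 active = compounds whose cAMP rise, as percent of the full-agonist control response, exceeds 60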;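 also: rat C6 glioma line stably carrying human EP2 under a CMV promoter; the protocol text gives 20 µM as final concentration; 100% = response of wells given 1 µM PGE2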
Target sequence (P43116 whole entry, looked up): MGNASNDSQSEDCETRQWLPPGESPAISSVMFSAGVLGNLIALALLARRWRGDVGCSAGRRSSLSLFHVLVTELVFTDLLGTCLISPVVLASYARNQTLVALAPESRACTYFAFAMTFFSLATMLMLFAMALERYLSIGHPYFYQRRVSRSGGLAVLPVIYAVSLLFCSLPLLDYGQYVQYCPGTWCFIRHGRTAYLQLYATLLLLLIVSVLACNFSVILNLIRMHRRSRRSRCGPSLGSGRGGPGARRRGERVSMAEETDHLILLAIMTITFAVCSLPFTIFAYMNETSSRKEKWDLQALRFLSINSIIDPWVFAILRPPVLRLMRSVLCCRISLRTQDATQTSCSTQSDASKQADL
Cl transport mod – modulates chloride dependent transport by human KCC2; KCC2 cells, thallium flux FluoZin-2 fluorescence; Q9H2X9; hit rate 2.2% among 190,000; B-score of Tl+ flux slope (higher = more flux/activation; lower = inhibition) at 10 µM;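 active = thallium flux slope and its plate-corrected score both differing from the plate sample mean at a set confidence after two filtering rounds, in either direction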;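 also: slope of fluorescence scaled to starting intensity during 10 to 20 s after thallium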
EP2 antag – blocks the human prostaglandin E2 receptor EP2 | P43116 | inhibition, % at 25 µM | hit rate 0.52% among 260,000 | C6 glioma cells expressing human EP2, cAMP TR-FRET; cells stimulated with saturating PGE2;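 active = percent inhibition above 40 after rounding to a whole number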;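 also: rat C6 glioma host cells with rolipram phosphodiesterase inhibitor present; the protocol text gives 20 µM as final concentration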
KCC2 sec1 – KCC2 (human) modulation, secondary assay; shares compounds with Cl transport mod; HEK293-KCC2, thallium flux, FluoZin2 fluorescence; active compounds read high; normalised thallium flux (F/F0 slope) at 10 µM; hit rate 15% among 3,700;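 active = thallium flux slope above the same plate's solvent-only control mean plus 3 SD; inconclusive = the two replicate wells disagree; inactive = no significant difference from solvent-only control wells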
KCC2 bumet counter – bumetanide-insensitive thallium flux in KCC2 cells with ouabain, counter-screen; shares compounds with Cl transport mod; HEK293-KCC2 + bumetanide/ouabain, thallium flux FluoZin2; active compounds read high; normalized thallium flux at 10 µM; hit rate 49% among 3,700; AID 1714;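 active = thallium entry rate above the same plate's blocked-transporter control wells by more than 3 SD; inconclusive = the two repeat wells disagree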;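 also: raw slope of fluorescence over initial fluorescence between 10 and 20 s after thallium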
KCC2 secondary2 – confirmation of human KCC2 transport modulators | shares compounds with Cl transport mod | HEK293-KCC2, thallium flux FluoZin2 fluorescence; actives lie on both sides; F/F0 rise rate, 10–20 s post-thallium | normalized thallium flux at 10 µM | hit rate 23% among 3,700;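 active = thallium flux slope more than 3 SD above or below the plate's solvent-only control mean, mostly below; inconclusive = the two repeat wells disagreed; inactive = no significant shift from solvent-only controls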;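 also: raw slope with 0.1% DMSO as baseline and bumetanide as block control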
HEK293 Tl flux – parental HEK flux effect, counter-screen | shares compounds with Cl transport mod | hit rate 46% among 3,700 | HEK293 parental cells, thallium flux FluoZin2, ouabain; baseline-ratio fluorescence slope, 10–20 s after thallium | thallium flux rate (normalised fluorescence) at 10 µM | AID 1716;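 active = thallium flux rate significantly above the same plate's solvent-only control wells, beyond their mean plus 3 SD; inconclusive = the two replicate wells gave conflicting results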
KCC2 ouabain – confirmation of human KCC2 modulators with ouabain; shares compounds with Cl transport mod; HEK293-KCC2, thallium flux FluoZin2 fluorescence; bidirectional: low = inhibitor, high = activator; raw Tl+ flux slope (below DMSO = inhibition, above = activation) at 10 µM; hit rate 48% among 3,700;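 active = thallium flux slope beyond 3 SD from same-plate DMSO control mean in most replicates, usually higher, sometimes lower; inconclusive = repeat tests gave conflicting results; inactive = no significant difference from controls in most replicates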;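 also: slope of initial-normalized fluorescence between seconds 10 and 20 after thallium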
HEK counter2 – parental HEK flux effect, counter-screen 2; shares compounds with Cl transport mod; HEK293 parental, thallium flux FluoZin-2 fluorescence slope; thallium flux slope at 10 µM; hit rate 33% among 3,700; AID 1718;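 active = thallium flux slope above the same plate's solvent-control mean plus 3 SD in both duplicate wells; inconclusive = duplicate wells that disagreed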;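 also: run without ouabain in cells lacking the KCC2 cotransporter; slope of fluorescence scaled to its starting value between 10 and 20 s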
* marks the source's active call; other numbers are inactive results; ? = inconclusive; . = no result shown.

SMILES	S1P3 antag	EP2 modulator	Cl transport mod	EP2 antag	KCC2 sec1	KCC2 bumet counter	KCC2 secondary2	HEK293 Tl flux	KCC2 ouabain	HEK counter2
Cc1ccc2nc(NC(=O)c3ccccn3)sc2c1	-14.3	-17.6	7.89*	12.6	?	0.0409*	0.0319	0.0175*	0.0362*	0.0112*
FC(F)(F)c1ccccc1NC(=S)N/N=C1\CC2CC=CC12 (configuration not stated)	1.8	-13.3	13.3*	6.8	?	0.037*	0.0398*	0.0204*	0.0287*	0.0229*
O=C(CCCN1C(=O)c2cccc3cccc(c23)C1=O)N1CCc2ccccc2C1	.	-33.7	-4.08*	-8.1	0.0147	?	0.0241*	0.00575*	0.0121*	0.00867
Cc1nc2c(c(=O)n1CCC1=CCCCC1)c1nc3ccccc3nc1n2/N=C/c1ccco1	4.3	-9.2	-5.85*	.	0.0062	0.00456	0.0289	0.00734	0.0186	0.0114
Cc1ccc2[nH]c(=O)c(CN(CCCO)C(=O)Nc3ccccc3)cc2c1	.	-31.1	.	4.0	.	.	.	.	.	.
Cc1ccc(OCc2n[nH]c(=S)n2-c2ccccc2)cc1C	-1.5	-6.2	47.3*	1.8	0.00684	0.0693*	0.0429*	0.0198*	0.0485*	0.0244*
CC(C)c1ccc(NC(=S)NNC(=O)c2cccs2)cc1	-12.2	-5.8	24.9*	7.4	?	0.0376*	0.0274	0.0183*	?	?
COCCN(CCOC)c1nc(-c2ccc(C)cc2)nc2ccccc12	.	38.7	.	11.3	.	.	.	.	.	.
O=Nc1ccc(NOC(=O)c2ccccc2)cc1	3.6	9.2	1.12	9.9	.	.	.	.	.	.
CCC(C)(C)n1nnnc1C(c1ccc(O)c(OC)c1)N1CCN(c2nc3ccccc3s2)CC1 (configuration not stated)	-40.8	10.8	-4.29*	8.4	0.00798	0.00466	0.0228*	0.00701	0.0164*	0.00998
O=C(N=Nc1ccc(NOC(=O)c2ccccc2Br)cc1)c1ccccc1O	-9.9	-70.2	4.19*	10.9	0.0097	0.0209*	0.0292	0.0131*	?	0.0097
C[C@@H](Cn1nnc2ccccc21)NC(=O)Cc1c[nH]c2ccccc12	.	-80.4	.	6.5	.	.	.	.	.	.
Cc1ccc(Cn2c(=N)c(C(=O)NCc3ccco3)cc3c(=O)n4ccccc4nc32)cc1	-13.9	12.7	5.69*	6.3	0.00528	?	?	0.00548*	0.0181	0.00975
COCCCNC(=S)N(Cc1cc2cc(OC)c(OC)cc2[nH]c1=O)C1CCCC1	.	6.7	.	12.9	.	.	.	.	.	.
Cc1nc(CNC(=O)c2cc(COc3c(F)cccc3F)on2)cs1	2.4	5.7	-1.28	5.7	.	.	.	.	.	.
Oc1c(Cl)cc(Cl)c2cccnc12	-6.8	20.6	87.5*	7.0	0.0194*	0.119*	0.0472*	0.098*	0.0956*	0.0318*
C/C(=N\NC(=S)NCCc1ccccc1)c1ccc(Cl)cc1	-5.1	17.6	6.24*	3.2	0.00608	0.0144*	0.0297	0.014*	0.0231	?
CC(C)c1nc2sc3c(=O)[nH]c(=S)[nH]c3c2c2c1CCCC2	-5.5	19.3	-1.53	11.7	.	.	.	.	.	.
Cc1cc(C)c2[nH]c(=O)c(C(c3nnnn3C(C)(C)C)N3CCN(Cc4ccccc4)CC3)cc2c1 (configuration not stated)	.	-7.4	.	12.7	.	.	.	.	.	.
O=C(O)CCC(=O)c1cccc2ccccc12	-16.0	18.6	0.752	8.3	.	.	.	.	.	.
O=S(=O)(c1ccc(-c2nnc(SCc3nnc(-c4ccccc4)o3)o2)cc1)N1CCCC1	12.1	24.6	.	2.3	.	.	.	.	.	.
Cc1nnc(N2C(=O)C(O)=C(C(=O)c3ccco3)C2c2ccc(F)cc2)s1 (configuration not stated)	6.0	20.4	-0.14	17.3	.	.	.	.	.	.
C/C(=N\NC(=S)Nc1c(C)cccc1C)c1cc2ccccc2o1	6.7	-35.0	8.64*	6.5	0.00639	0.0115*	0.0309	0.0173*	?	0.0129*
COc1ccc(C(=O)COc2ccc(F)cc2)c(O)c1	-11.0	-17.2	-1.06	3.1	.	.	.	.	.	.
CCOC(=O)Cc1csc(NC(=O)Cc2ccccc2)n1	-3.3	-8.0	-0.28	4.8	.	.	.	.	.	.
SMILES	S1P3 antag	EP2 modulator	Cl transport mod	EP2 antag	KCC2 sec1	KCC2 bumet counter	KCC2 secondary2	HEK293 Tl flux	KCC2 ouabain	HEK counter2
O=C(Nc1ccc(F)cc1F)c1cccn1-c1ncc(C(F)(F)F)cc1Cl	.	0.7	.	6.3	.	.	.	.	.	.
O=C(CN1C(=O)[C@H]2CCCN2C(=O)c2ccccc21)NCC1CCCCC1	.	-16.7	.	8.5	.	.	.	.	.	.
COc1ccc(-c2cc(C)nc(SCc3cccc(C(=O)O)c3)n2)cc1	-3.6	7.1	-4.84*	7.0	0.0105	0.0126*	0.0342	0.00899*	0.0231	?
CCOC(=O)c1cnc(SC)nc1Nc1cccc(F)c1	23.5	54.1	.	6.4	.	.	.	.	.	.
O=C(Nc1nc2ccccc2s1)C1CCCN1S(=O)(=O)c1ccc(Cl)cc1 (configuration not stated)	-9.3	-34.8	.	8.3	0.00732	0.00478	0.0301	0.0083	0.0177	0.0112
CC(C)(C)c1cc(C(=O)NNC(=O)c2ccc(C(F)(F)F)cc2)no1	-4.0	16.0	64.3*	14.8	0.0283*	0.0828*	?	0.0406*	0.0452*	0.0215*
COc1cccc(CN2CCc3c(nc(N4CCCC(C)C4)[nH]c3=O)C2)c1 (configuration not stated)	.	-5.6	.	4.0	.	.	.	.	.	.
COCCNC(=O)c1cn(C[C@H]2CCCN(C(=O)c3cnn(C)c3C)C2)nn1	.	-3.8	.	6.5	.	.	.	.	.	.
CC1CCCCN1C(=O)CSc1nnc(-c2ccncc2)n1-c1cccc(Cl)c1 (configuration not stated)	.	-10.2	.	7.5	.	.	.	.	.	.
CCOC(=O)c1nc(C)nc(Sc2n[nH]c(-c3cc(C(F)(F)F)cc(C(F)(F)F)c3)n2)c1C	5.8	-22.1	-3.58*	12.5	0.00851	0.00605	0.0345	?	0.0169*	0.0112
CCCCNC(=S)Nc1cccc2cnccc12	-5.4	11.2	-0.483	8.9	.	.	.	.	.	.
O=C(c1cc([N+](=O)[O-])ccc1N1CCCCC1)N1CCCCC1	.	22.0	1.03	2.6	.	.	.	.	.	.
CCc1cc2c(SCc3nc4sc(C(C)=O)c(C)c4c(=O)[nH]3)ncnc2s1	-7.5	30.2	43*	15.4	?	0.0555*	0.0523*	0.0432*	0.0529*	0.0404*
S=c1[nH]nc(-c2ccc3ccccc3n2)n1-c1cc(Cl)cc(Cl)c1	-21.6	41.4	22.1*	34.0	0.0209*	0.0542*	0.0333	0.0387*	0.0509*	0.0126*
CC(C)c1nnc(NC(=O)c2c(O)c3cccc4c3n(c2=O)CCC4)s1	-19.6	29.1	.	16.1	0.0076	0.00899*	0.0273	0.00626	0.0166*	0.00934
CCOc1ccc(OCC)c(NS(=O)(=O)c2cccc3nsnc23)c1	.	38.8	18.4*	6.3	0.0133*	0.0726*	0.0349	0.0274*	0.0353*	0.0134*
CC(C)(C)c1nc2ccccc2c2nn(CC(N)=O)c(=O)n12	.	-13.9	.	9.5	.	.	.	.	.	.

Source: PubChem BioAssay
